# In PMC6792352, “Limited Chemical Structural Diversity Found to Modulate Thyroid Hormone Receptor in the Tox21 Chemical Library” (Environmental Health Perspectives, 2019):
# Structures can show the parent of a compound that is named as a salt.
# Test system: thyroid hormone receptor (endogenous TRα and TRβ)
# Parameters: species or system GH3-TRE-Luc (rat pituitary); GH3-TRE-Luc luciferase reporter, antagonist mode against 1 nM T3, loss of signal, qHTS
# Details: read-out: Average AC50 (uM) GH3-TRE-Antag, antagonist mode, 1 nM T3, no GH3 cytotoxicity hit
row,SMILES,AC50 [µM]
1,CCCCOC(=O)/C=C\C(=O)OCCCC [Dibutyl maleate],37.6
2,Cc1nc2ccccn2c(=O)c1CCN1CCC(C(=O)c2ccc(F)cc2)CC1 [Pirenperone],47
3,C=CC(=O)OCCOC(=O)CCC(=O)O [4-[2-(Acryloyloxy)ethoxy]-4-oxobutanoic acid],73
